We go through ten molecules from PubChem BioAssay (Tox21).

Structures are written as SMILES. Results filed as inconclusive are left out. The source made the active and inactive calls. Unless noted, calls follow the shape of the full dose curve.

Assay [1] is described as follows: Nuclear factor erythroid 2-related factor 2/antioxidant responsive element (Nrf2/ARE) small molecule agonists: qHTS cell viability counter screen in human keratinocytes (AID 1919968; active = well fitted curve in the direction sought with a large enough effect in the repeat runs; an effect the other way counts as inactive or inconclusive; also: nearly all actives have a fitted effect of over 55% in size; also: potency is read from the fitted curve at half-maximal effect). An outline of the steps: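 Parallel cytotoxicity read: KeratinoSens HaCaT cells, compound treatment 23 h, viability by CellTiter-Fluor fluorescence 1 h post-reagent.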
On the technique in general: In qHTS, concentration-response curves come from the screen itself.

Assay [2] concerns the target Gonadotropin-releasing hormone receptor (Homo sapiens) (UniProt P30968). Kind of assay: Human gonadotropin-releasing hormone receptor (GnRHR) small molecule agonists, calcium flux assay in GnRHR-HEK293 cells (AID 1920063). Also: nearly all actives have a fitted effect of over 35% in size. The essentials:
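Calcium flux, agonist mode, human GnRHR stably integrated in HEK293; dye 1 h at 37 C before compound; Ex/Em=480/540 kinetic read, 3 min; 15 concentrations, triplicate.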
(In general: A change in cytosolic calcium serves as a functional read-out for many receptors and channels.)

Assay [3] can be described thus: G protein-coupled receptor (GPCR) small molecule agonists, calcium flux assay: HEK293 wild type cell line counter screen (AID 1920065). An outline of the steps: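 Non-specific calcium responders were flagged by adding DMSO-dissolved compounds to dye-loaded cells and reading 480/540 nm fluorescence each second for 3 min; ATP served as positive control.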
Assay [4] is described as follows: p53 small molecule agonists, cell-based qHTS assay with rat liver microsomes (AID 1963578). An outline of the steps: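 p53RE-bla cells were exposed to compounds together with rat liver microsomes (0.5 mg/mL final) and NADPH (0.5 mg/mL final) for 16 h at 37 C, then read by LiveBLAzer beta-lactamase fluorescence after 2 h at room temperature.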
Assay [5] is described as follows: p53 small molecule agonists, cell-based qHTS assay with human liver microsomes: qHTS cell viability counter screen (AID 1963579). Also: nearly all actives have a fitted effect of over 45% in size. The essentials:
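p53RE-bla cells (4,000/well) were pre-incubated 5 h at 37 C, then given compounds in DMSO plus human liver microsomes (0.5 mg/mL final) and NADPH (0.5 mg/mL final) for 16 h at 37 C. Viability was read by CellTiter-Glo luminescence.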

Assay [6] can be described thus: p53 small molecule agonists, cell-based qHTS assay with rat liver microsomes: qHTS cell viability counter screen (AID 1963580). Also: nearly all actives have a fitted effect of over 45% in size. The essentials: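 After the beta-lactamase ratio was read, CellTiter-Glo was added to the same wells and luminescence measured at 30 min; cells had been treated 16 h at 37 C with compounds, rat liver microsomes and NADPH (0.5 mg/mL final each).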

Assay [7] is described as follows: p53 small molecule agonists, cell-based qHTS assay: qHTS cell viability counter screen (AID 1963581). Also: nearly all actives have a fitted effect of over 45% in size. An outline of the steps:
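Multiplexed with the reporter read, a CellTiter-Glo step (30 min, room temperature) gauges ATP-based viability of HCT-116 p53RE-bla cells after 16 h compound incubation at 37 C.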

The nature of assay [8]: p53 small molecule agonists, cell-based qHTS assay (AID 1963582; active = well fitted activation curve with a large enough effect in the signal ratio in the repeat runs, not every such curve was filed as active; the % refers to the signal ratio). An outline of the steps:
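Beta-lactamase reporter cells (p53RE-bla) treated with compounds for 16 h at 37 C; FRET substrate, 2 h, room temperature; fluorescence intensity.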

Assay [9] concerns the target 5-hydroxytryptamine receptor 2A (Homo sapiens) (UniProt P28223). Kind of assay: 5-hydroxytryptamine receptor 2A (HTR2A) small molecule antagonists, cell-based qHTS assay (AID 1963586). Also: nearly all actives have a fitted effect of over 45% in size. The essentials:
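CHO cells stably expressing human HTR2A were plated for 18 h at 37 C, then loaded with calcium dye for 1 h. Compounds were preincubated 5 min at room temperature before DOI (4 nM solution) was added. Kinetic fluorescence was read for 3 min.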

The target is the same in assay [10]. As to the kind of experiment: 5-hydroxytryptamine receptor 2A (HTR2A) small molecule agonists, cell-based qHTS assay (AID 1963587). Also: nearly all actives have a fitted effect of over 30% in size. Also: potency is read from the fitted curve at half-maximal effect. The essentials: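 CHO cells stably expressing human HTR2A, plated 18 h, loaded with calcium dye 1 h at 37 C. Agonist mode: compounds added and intracellular calcium fluorescence recorded kinetically for 2 min at 1 sec intervals.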

The target in assay [11] is Muscarinic acetylcholine receptor M1 (Homo sapiens) (UniProt P11229). As to the kind of experiment: Cholinergic receptor muscarinic 1 (CHRM1) small molecule antagonists, cell-based qHTS assay (AID 1963588). Also: nearly all actives have a fitted effect of over 40% in size. The essentials:
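Compounds were tested at 15 concentrations in three independent runs. Dye-loaded CHRM1-CHO cells were exposed 5 min at room temperature before stimulation by acetylcholine added at 50nM. Intracellular calcium was read kinetically on FDSS for 3 min.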

For assay [12] the target is unchanged. As to the kind of experiment: Cholinergic receptor muscarinic 1 (CHRM1) small molecule agonists, cell-based qHTS assay (AID 1963589). Also: nearly all actives have a fitted effect of over 35% in size. The essentials:
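qHTS, 15-point titration, 3 independent runs: compounds pin-transferred onto dye-loaded CHRM1-CHO cells (human M1), calcium fluorescence followed every second to detect agonism.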

Assay [13] is described as follows: cAMP Responsive Elements (CRE) small molecule agonists, cell-based qHTS assay (AID 1963590). The essentials:
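Quantitative HTS for CRE agonists: HEK 293T CRE-bla cells, overnight plating, 3 h compound incubation at 37 C/5% CO2, then 2 h room-temperature LiveBLAzer B/G FRET substrate loading.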

A short description of assay [14]: cAMP Responsive Elements (CRE) small molecule antagonists, cell-based qHTS assay (AID 1963591; active = well fitted inhibition curve with a large enough effect in the signal ratio in the repeat runs, not every such curve was filed as active; the % refers to the signal ratio). The essentials:
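Fluorescence intensity from cleaved LiveBLAzer B/G substrate (2 h, room temperature) quantified CRE-bla activity in HEK 293T cells exposed 3 h to compound with 0.25 uM final NKH477.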

Assay [15] addresses Beta-2 adrenergic receptor (Homo sapiens) (UniProt P07550). Kind of assay: Adrenergic beta2 receptor (ADRB2) small molecule antagonists, cell-based qHTS assay (AID 1963592). Also: series mostly up to about 92 µM; nearly all actives have a fitted effect of over 50% in size. The essentials:
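Assay format: CHO-ADRB2 cells, 18-20hr seeding at 37C/5% CO2, then compound plus 1nM isoproterenol agonist mix for 0.5hr RT. Homogeneous time-resolved fluorescence cAMP detection after 1hr, expressed as 665/615 nm ratio.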

The target of assay [16] is D(2) dopamine receptor (Homo sapiens) (UniProt P14416). Kind of assay: Dopamine D2 receptor (DRD2) small molecule agonists, cell-based qHTS assay (AID 1963594). Also: nearly all actives have a fitted effect of over 35% in size. An outline of the steps:
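HEK293 cells stably expressing human DRD2, pre-treated with PDE inhibitor Ro20-1724 (0.1 mM final) and compound 10 min at room temperature, then stimulated with NKH477 (200nM […]) for 30 min. cAMP read by HTRF (665/620 nm).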

Assay [17] deals with KiSS-1 receptor (Homo sapiens) (UniProt Q969F8). As to the kind of experiment: Human kisspeptin (KISS1R) small molecule agonists, calcium flux assay in KISS1R-HEK293 cells (AID 1920064; active = well fitted curve in the direction sought with a large enough effect in the repeat runs; an effect the other way counts as inactive or inconclusive). An outline of the steps:
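Triplicate 15-concentration series were applied to dye-loaded human KISS1R HEK293 cells, and agonist-evoked calcium fluorescence was captured for 3 min.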

For assay [18], the target named is D(2) dopamine receptor (Homo sapiens) (UniProt P14416). As to the kind of experiment: Dopamine D2 receptor (DRD2) small molecule antagonists, cell-based qHTS assay (AID 1963595; active = well fitted inhibition curve with a large enough effect in the signal ratio in the repeat runs, with a control signal flat; the % refers to the signal ratio). An outline of the steps:
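HEK293 cells stably expressing DRD2, preincubated with 0.1 mM Ro20-1724 and compounds 10 min, were stimulated with 200 nM NKH477 plus 12 nM quinpirole for 30 min at room temperature; cAMP measured by HTRF (665/620 nm).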

Assay [19] is described as follows: p53 small molecule agonists, cell-based qHTS assay with human liver microsomes (AID 1963577). The essentials:
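p53RE-bla reporter cells were pre-incubated 5 h at 37 C, then treated with compounds plus human liver microsomes (0.5 mg/mL final) and NADPH (0.5 mg/mL final) for 16 h at 37 C. Beta-lactamase activity was read by LiveBLAzer fluorescence after 2 h at room temperature.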

Assay [20] addresses Beta-2 adrenergic receptor (Homo sapiens) (UniProt P07550). As to the kind of experiment: Adrenergic beta2 receptor (ADRB2) small molecule agonists, cell-based qHTS assay (AID 1963593).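 Also: CHO cells stably overexpressing human ADRB2.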 An outline of the steps: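 CHO cells stably over-expressing ADRB2 were plated overnight at 37C, then dosed with compounds plus a stimulation mix containing 100uM IBMX and 25uM Ro-20-1724 for 0.5hr at room temperature. cAMP was measured by HTRF competition, 1hr.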

Sequence of 5-hydroxytryptamine receptor 2A (Homo sapiens) (P28223 whole entry, looked up): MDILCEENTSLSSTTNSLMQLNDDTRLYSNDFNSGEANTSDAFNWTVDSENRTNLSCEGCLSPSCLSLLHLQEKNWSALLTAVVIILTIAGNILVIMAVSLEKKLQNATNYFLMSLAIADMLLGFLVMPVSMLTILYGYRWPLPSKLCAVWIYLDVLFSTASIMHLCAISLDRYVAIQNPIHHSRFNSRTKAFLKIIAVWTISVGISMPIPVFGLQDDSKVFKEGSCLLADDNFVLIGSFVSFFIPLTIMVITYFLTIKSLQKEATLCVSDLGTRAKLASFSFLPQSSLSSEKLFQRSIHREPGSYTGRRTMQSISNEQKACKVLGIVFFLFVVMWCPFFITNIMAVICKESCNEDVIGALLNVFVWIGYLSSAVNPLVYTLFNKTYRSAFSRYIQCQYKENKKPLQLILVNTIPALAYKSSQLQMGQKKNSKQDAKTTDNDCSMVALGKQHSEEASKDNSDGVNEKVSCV
Sequence of D(2) dopamine receptor (Homo sapiens) (P14416 whole entry, looked up): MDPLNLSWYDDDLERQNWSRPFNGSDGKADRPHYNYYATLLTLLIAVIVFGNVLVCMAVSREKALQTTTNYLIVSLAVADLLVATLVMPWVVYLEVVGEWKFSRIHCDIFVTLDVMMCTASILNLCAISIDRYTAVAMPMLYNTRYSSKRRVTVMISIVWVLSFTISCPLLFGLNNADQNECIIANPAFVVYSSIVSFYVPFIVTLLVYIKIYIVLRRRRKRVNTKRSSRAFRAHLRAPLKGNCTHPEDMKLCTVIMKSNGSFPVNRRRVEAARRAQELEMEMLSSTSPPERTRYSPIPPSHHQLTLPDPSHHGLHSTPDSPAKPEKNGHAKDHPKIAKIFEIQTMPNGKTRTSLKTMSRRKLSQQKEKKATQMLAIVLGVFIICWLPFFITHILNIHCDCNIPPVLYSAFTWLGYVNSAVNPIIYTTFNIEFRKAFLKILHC
Sequence of KiSS-1 receptor (Homo sapiens) (Q969F8 whole entry, looked up): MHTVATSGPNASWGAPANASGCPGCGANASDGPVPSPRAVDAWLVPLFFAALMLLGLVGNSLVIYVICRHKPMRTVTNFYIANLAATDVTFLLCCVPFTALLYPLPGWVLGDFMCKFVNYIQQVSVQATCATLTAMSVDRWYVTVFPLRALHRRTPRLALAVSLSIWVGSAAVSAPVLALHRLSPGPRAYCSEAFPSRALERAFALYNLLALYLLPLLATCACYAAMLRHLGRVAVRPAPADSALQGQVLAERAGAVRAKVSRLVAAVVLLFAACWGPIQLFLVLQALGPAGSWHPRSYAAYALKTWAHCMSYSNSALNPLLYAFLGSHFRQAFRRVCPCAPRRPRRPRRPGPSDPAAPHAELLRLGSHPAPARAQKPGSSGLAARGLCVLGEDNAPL
Sequence of Beta-2 adrenergic receptor (Homo sapiens) (P07550 whole entry, looked up): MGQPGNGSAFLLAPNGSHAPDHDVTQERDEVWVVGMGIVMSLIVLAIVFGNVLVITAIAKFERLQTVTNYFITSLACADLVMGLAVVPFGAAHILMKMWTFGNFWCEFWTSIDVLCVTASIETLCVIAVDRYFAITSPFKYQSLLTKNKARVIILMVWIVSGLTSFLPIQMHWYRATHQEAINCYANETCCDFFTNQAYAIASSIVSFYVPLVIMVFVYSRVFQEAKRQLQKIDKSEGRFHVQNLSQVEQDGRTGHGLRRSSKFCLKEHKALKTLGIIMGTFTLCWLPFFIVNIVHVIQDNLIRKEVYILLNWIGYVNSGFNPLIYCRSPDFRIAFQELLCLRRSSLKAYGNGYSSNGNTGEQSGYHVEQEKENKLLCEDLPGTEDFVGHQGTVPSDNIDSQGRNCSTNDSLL
Sequence of Muscarinic acetylcholine receptor M1 (Homo sapiens) (P11229 whole entry, looked up): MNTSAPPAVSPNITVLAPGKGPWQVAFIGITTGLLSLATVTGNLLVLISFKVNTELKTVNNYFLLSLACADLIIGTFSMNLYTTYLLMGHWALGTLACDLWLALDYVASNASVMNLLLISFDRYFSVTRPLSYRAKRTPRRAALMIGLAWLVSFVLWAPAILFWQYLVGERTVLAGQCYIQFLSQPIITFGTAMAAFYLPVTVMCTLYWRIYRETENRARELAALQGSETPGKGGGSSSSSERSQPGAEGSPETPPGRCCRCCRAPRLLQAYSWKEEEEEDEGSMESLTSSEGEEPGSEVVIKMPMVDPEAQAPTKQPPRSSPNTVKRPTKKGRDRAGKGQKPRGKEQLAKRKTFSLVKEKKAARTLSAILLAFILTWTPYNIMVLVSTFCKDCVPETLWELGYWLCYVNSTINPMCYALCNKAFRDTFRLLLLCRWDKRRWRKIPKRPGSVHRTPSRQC
Sequence of Gonadotropin-releasing hormone receptor (Homo sapiens) (P30968 whole entry, looked up): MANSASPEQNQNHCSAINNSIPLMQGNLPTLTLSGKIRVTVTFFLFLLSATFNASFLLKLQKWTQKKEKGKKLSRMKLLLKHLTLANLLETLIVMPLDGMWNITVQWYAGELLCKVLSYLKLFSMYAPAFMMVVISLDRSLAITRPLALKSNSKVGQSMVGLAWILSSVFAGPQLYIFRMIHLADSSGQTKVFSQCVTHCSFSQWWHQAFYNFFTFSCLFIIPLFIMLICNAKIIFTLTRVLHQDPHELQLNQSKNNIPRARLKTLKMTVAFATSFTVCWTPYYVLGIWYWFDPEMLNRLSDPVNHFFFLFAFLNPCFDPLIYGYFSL

On to `N#CCCOCCC#N`, for which the Potency result in assay [1], in [2], in [3], in assay [4], in [5] and in assay [6] was “inactive” in each case. Further, the Potency entry in assay [7], in [8], in assay [9], in assay [10], in [11] and in assay [12] was “inactive” in each case. Moreover, the Potency entry in [13], in assay [14], in assay [15] and in assay [16] was “inactive” in each case.

As for `CC(C)NC(=O)NC(C)C`, the Potency entry in assay [1], in assay [2], in [17], in assay [6], in assay [7] and in assay [9] was “inactive” throughout. For the same molecule, the Potency entry in [10], in assay [11], in assay [12], in assay [13], in [14] and in assay [15] was “inactive” throughout. Further, the Potency entry in [16] and in [18] was “inactive” in each case.

For `Cc1cc(O)c2ccccc2c1O`, the Potency in [1] is 13.3 µM (active). Also, the Potency result in assay [2], in [3], in assay [19], in assay [4], in [5] and in assay [8] was “inactive” throughout. Moreover, the Potency entry in assay [9], in [10], in [11], in assay [12], in assay [15] and in assay [16] was “inactive” throughout. The Potency entry in assay [18] is “inactive”.

Consider `CCCCCCCCCCCCSC#N`, for which the Potency result in assay [1], in assay [2], in [3], in [19], in assay [5] and in [6] was “inactive” each time. Also, the Potency entry in assay [7], in assay [8], in assay [9], in [10], in assay [11] and in [12] was “inactive” throughout. For the same molecule, the Potency entry in assay [13], in assay [15], in assay [16] and in assay [18] was “inactive” each time.

For `CO`, the Potency entry in [1], in assay [2], in assay [3], in assay [19], in [4] and in assay [5] was “inactive” in each case. Further, the Potency result in assay [6], in [7], in assay [8], in assay [9], in assay [10] and in assay [12] was “inactive” throughout. Further, the Potency entry in assay [13], in assay [14], in assay [15], in [20] and in [16] was “inactive” in each case.

Turning to `c1cc(C(c2ccc(OCC3CO3)cc2)c2ccc(OCC3CO3)cc2)ccc1OCC1CO1` (centres undefined), the Potency in assay [1] is 27.3 µM (active). Moreover, the Potency entry in assay [2], in assay [3], in assay [19], in [4], in [5] and in assay [7] was “inactive” throughout. Besides, the Potency result in assay [9], in assay [11], in assay [12], in assay [16] and in [18] was “inactive” each time.

Take `Cn1c(N)nc2nc[nH]c2c1=O`: the Potency result in assay [1], in [2], in assay [3], in assay [19], in assay [4] and in assay [5] was “inactive” each time. Besides, the Potency entry in assay [6], in assay [9], in assay [11], in [12] and in assay [14] was “inactive” each time.

Regarding `CC(NCCC(c1ccccc1)c1ccccc1)c1ccccc1` (centres undefined), the results for the Potency in assay [1] and in [10] were 26.6 µM (active) and 23.9 µM (active), respectively. Further, the Potency entry in assay [17], in assay [3], in [19], in [4], in [5] and in assay [6] was “inactive” each time. Further, the Potency entry in [7], in [8], in assay [9], in assay [11], in [12] and in [16] was “inactive” each time.

For the molecule `CC/C=C\CCCCCO`, the Potency result in assay [1], in [17], in [3], in assay [19], in assay [4] and in assay [5] was “inactive” each time. The Potency result in [6], in assay [7], in assay [8], in assay [9], in [10] and in assay [11] was “inactive” each time. The Potency result in assay [12], in assay [13], in assay [14], in assay [15], in assay [20] and in assay [16] was “inactive” each time. Besides, the Potency entry in assay [18] is “inactive”.

With `CCCCC(CC)COC(=O)c1ccccc1C(=O)O` (centres undefined), the Potency entry in [1], in assay [2], in assay [5], in assay [6], in [10] and in assay [12] was “inactive” throughout.
